Most compounds without a hit are left out; they make up all but 0.93% or so of the library.
697 NFkB inh: lowers PMA/ionomycin-induced NF-kB signal in 697 B cells | 697 B-cell NF-kB luciferase reporter, 16 h | inhibition, % at 4 µM | 0.33% of 330,000 active | AID 435022; in the data active means inhibition above about 35%
F508del corr: correctors of CFTR F508del function in bronchial epithelial cells; CFBE cells, YFP halide quenching; stimulated with forskolin plus potentiator P3; % fluorescence drop versus neutral controls; activity (quench increase), % at 7.58 µM; 0.36% of 350,000 active; AID 720511;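 active means mean added fluorescence quench of at least 8% versus neutral control, with both replicates also reaching 8%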;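 further: cells transiently co-express mutant CFTR-F508del with the halide-sensitive YFP; corrector assay measuring rescue of mutant channel to the surface after 24 h compound exposure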
Jurkat NFkB inh: lowers PMA/ionomycin-induced NF-kB signal in Jurkat cells; PMA/ionomycin-induced NF-kB luciferase reporter, luminescence; inhibition, % at 4 µM; 0.53% of 330,000 active; AID 435003; in the data active means inhibition above about 50%
HIF act: HIF pathway transcriptional activation. U2OS HRE-luciferase reporter, luminescence; normalized: DMSO 0%, desferrioxamine 100%. activation, % at 7.5 µM (by protocol). 0.32% of 300,000 active. AID 1910;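 active means mean activation of at least 10% of the iron chelator positive control signal, with at least half of replicates also reaching 10%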
Jurkat NFkB conf: lowers PMA/ionomycin-induced NF-kB signal in Jurkat cells; shares compounds with Jurkat NFkB inh; Jurkat NF-kB luciferase, 16 h; inhibition, % at 4 µM; 27% of 2,700 active;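 active means inhibition reaching about 45% at 4 µM in either replicate, limit read from the data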
Numbers stand for hits; 0 = inactive; - = no result shown.

SMILES	697 NFkB inh	F508del corr	Jurkat NFkB inh	HIF act	Jurkat NFkB conf
C(=C\c1nc(-c2ccccc2)no1)/c1ccccc1	0	0	0	0	0
CCOc1ccc(S(=O)(=O)NCc2ccccn2)cc1NC(=O)c1ccccc1	0	0	53.4	0	46.4
Cc1ccc(C(=O)c2sc3nsc(C)c3c2N)cc1	0	-	0	0	0
CCC(=O)c1ccc(O)cc1	0	0	0	0	-
CC(C)c1ccc(NS(=O)(=O)c2ccc3c(c2)NC(=O)CO3)cc1	0	0	0	0	-
COc1ccccc1NC(=O)Nc1ccc2c(c1)C(=O)N(C)C[C@H](OC)[C@H](C)CN(C)[C@H](C)CO2	-	0	-	-	-
O=C(Nc1ccc(Cl)c(Cl)c1)Nc1ccon1	0	0	52.7	0	0
CC(Oc1ccc(Br)cc1Cl)C(=O)Nc1ccncc1 (stereo not drawn)	0	0	53.3	0	0
CN1C(=O)c2cc(NC(=O)c3cccs3)ccc2OC[C@H]2O[C@H](CC(=O)O)CC[C@H]21	-	0	-	-	-
O=C(NCC[C@H]1CC[C@@H](NS(=O)(=O)c2ccc(Cl)cc2)[C@H](CO)O1)Nc1ccc(F)cc1	-	0	-	-	-
CC(=O)N[C@H]1C[C@@H]2O[C@@H](CO)CC[C@@H]2O[C@@H]1CCc1ccc(C#CC2(O)CCCC2)cc1	-	0	-	-	-
COc1ccc(-c2ccc3oc(-c4ccc(OC)cc4)c(C#CCO)c3c2)cc1	0	9.3	73.2	0	56.9
Cc1cc(C)nc(/N=C(\N)Nc2cccc(OCc3ccccc3)c2)n1	0	0	69.9	0	0
CC#CC(=O)N1CCC(n2nccc2NC(=O)c2ccc3c(c2)OCO3)CC1	0	0	74	0	0
COc1cccc(-c2cc(C(=O)Nc3cccc(O)c3)no2)c1	0	-	0	0	0
CO[C@@H]1CN(C)C(=O)c2ccc(NC(C)=O)cc2OC[C@H](C)N(Cc2ccncc2)C[C@H]1C	-	0	-	-	-
CCCC(=O)N1CCC2(CC1)CN(C(=O)CC1CC1)[C@@H](CO)c1c2c2ccc(OC)cc2n1C	-	0	-	-	-
N#Cc1c(-c2ccccc2)c(-c2ccccc2)nn(CC(=O)NNC(=O)Nc2ccc(Cl)c(Cl)c2)c1=O	0	-	0	0	-
Cc1ccc(-c2nc3cc(N)ccc3o2)c(C)c1	0	-	0	0	-
C[C@H]1CCCCO[C@H](CN(C)C(=O)C2CCCCC2)[C@@H](C)CN([C@@H](C)CO)C(=O)c2cc(NC(=O)Cc3ccccc3)ccc2O1	-	0	-	-	-
O=C(N/N=C/c1cn(-c2ccccc2)nc1-c1cc2ccccc2o1)c1ccncc1	0	-	0	0	0
O=C1CN(C(=O)c2cccc(Br)c2)c2ccccc2N1	0	0	52	0	0
O=C(Nc1cccc(O)c1)c1cc(-c2cccs2)on1	0	0	0	0	0
CO[C@H]1CN(C)C(=O)c2ccc(NC(=O)C3CC3)cc2OC[C@@H](C)N(Cc2cccc(F)c2)C[C@@H]1C	-	0	-	-	-
COc1ccc(Br)cc1/C=N/NC(=O)c1cc(Br)ccc1O	0	-	0	0	-
SMILES	697 NFkB inh	F508del corr	Jurkat NFkB inh	HIF act	Jurkat NFkB conf
Cc1ccc(C(=O)Nc2ccc3c(c2)nc2n3CCSC2)cc1	0	-	0	0	0
C[C@@H]1CN([C@H](C)CO)S(=O)(=O)c2ccc(C#CCN(C)C)cc2O[C@H]1CN(C)Cc1ccccc1F	-	0	-	-	-
COc1ccc2c3c([nH]c2c1)[C@H](CO)N(C(=O)C1CC1)CC31CN(C(=O)c2ccncc2)C1	-	0	-	-	-
CCOc1ccc(CC(=O)Nc2cccc(-c3ccc4nnc(C)n4n3)c2)cc1	0	0	0	-	-
O=S(=O)(c1ccc(Cl)cc1)c1snnc1-c1ccccc1	0	-	52.8	0	0
COc1ccc(-n2ncc3c(NCc4ccco4)ncnc32)cc1	0	-	0	0	-
CC(C)c1ccc(-n2cnn(-c3ncccc3[N+](=O)[O-])c2=O)cc1	0	0	0	0	0
C[C@@H]1CN([C@H](C)CO)C(=O)Cc2cc(NC(=O)Nc3cccc4ccccc34)ccc2O[C@H]1CN(C)Cc1ccc2c(c1)OCO2	-	0	-	-	-
O=C(C[C@H]1C=C[C@H](NC(=O)c2ccccc2)[C@H](CO)O1)NCc1ccc(Oc2ccccc2)cc1	-	0	-	-	-
COc1ccc(OC)c(N2CC(O)=C(c3nc4ccccc4s3)C2=N)c1	0	-	0	0	-
C/C=C/c1ccc2c(c1)O[C@@H](CN(C)C(=O)CN(C)C)[C@H](C)CN([C@H](C)CO)S2(=O)=O	-	0	-	-	-
CC(=C/c1ccccc1)/C=N/NC(=O)c1nnn(-c2nonc2N)c1CN1CCC(C)CC1	0	0	0	0	-
Cc1c(NS(=O)(=O)c2cc(C(=O)Nc3ccc(F)cc3Cl)ccc2Cl)c(=O)n(-c2ccccc2)n1C	-	0	-	-	-
CCCCCC(=O)N[C@@H](c1ccccc1)[C@@H](O)C(=O)O[C@H]1C[C@@]2(O)[C@@H](OC(=O)c3ccccc3)C3[C@](C)(C(=O)[C@H](OC(C)=O)C(=C1C)C2(C)C)[C@@H](O)C[C@H]1OC[C@@]31OC(C)=O (stereo partly drawn)	0	0	72	0	56
CC(C)NC(=O)N[C@H]1CC[C@@H](CCNS(=O)(=O)c2ccc(F)cc2)O[C@H]1CO	-	0	-	-	-
C/C=C/c1ccc([C@@H]2[C@@H](CO)N[C@@H]2CN(CC)C(=O)c2ccccn2)cc1	-	0	-	-	-
COC(=O)c1sc(N2CCN(c3ccc(Cl)cc3)CC2)nc1N	0	0	61	0	0
O=C(NC[C@@H]1CC[C@H]2[C@H](CN2Cc2cc(-c3ccccc3)on2)O1)c1ccc2c(c1)OCO2	-	0	-	-	-
Cc1ccccc1NS(=O)(=O)c1ccc(N2CCCC2=O)cc1	0	-	53.9	0	0
COc1ccc(CC(=O)Nc2cccc(-c3nnc(-c4ccc(C)cc4)o3)c2)cc1OC	0	0	0	0	-
CCCNC(=O)N[C@H]1C=C[C@H](CC(=O)NC2CCC2)O[C@H]1CO	-	0	-	-	-
COc1ccc2c3c(n(C)c2c1)[C@@H](CO)N(S(C)(=O)=O)CC31CCN(C(=O)CN(C)C)CC1	-	0	-	-	-
Cc1cc(Cl)c2oc(C(=O)N3CCN(c4ccncc4)CC3)c(C)c2c1	0	0	61.0	0	0
Cc1cccnc1NC(=O)c1ccc2c(c1)OCCO2	0	0	0	0	-
O=C(Nc1ccc(S(=O)(=O)N2CCCc3ccccc32)cc1)C1CCCO1 (stereo not drawn)	0	0	0	0	-
SMILES	697 NFkB inh	F508del corr	Jurkat NFkB inh	HIF act	Jurkat NFkB conf
Cc1nnc2ccc(-c3cccc(NS(=O)(=O)c4ccccc4Cl)c3)nn12	0	0	0	0	-
COc1ccc(CNC(=O)CSc2nc3ccc(C)cc3[nH]2)cc1	0	0	0	0	-
Cc1cc(C)nc(/N=C(\N)Nc2ccc(OCc3ccccc3)cc2)n1	0	0	51.3	0	0
COc1cc2c(cc1OC)CN(C(=O)c1ccc3nc[nH]c3c1)CC2	0	0	61	0	0
COc1ccc(Nc2ccnc3ccccc23)cc1	0	-	0	0	-
COc1cc(C2C(C#N)=C(N)Oc3cc4c(cc32)OCO4)cc(OC)c1OC (stereo not drawn)	0	0	77	0	0

Compound activity as filed in PubChem BioAssay.
